# Results filed as inconclusive are left out. A call without a number means that no potency is given here. Active and inactive are the calls of the source. Unless noted, calls follow the shape of the dose curve; as a rule, active = well fitted curve in the direction sought with a large enough effect; inconclusive = small, poorly fitted or top-dose-only effect, or another doubt; inactive = no such curve, though single readings can be large; an effect the other way counts as inactive or inconclusive.
# Assays:
# [1] = target: Mitogen-activated protein kinase 10 (Mus musculus) (UniProt Q61831); experiment: JNK3 AlphaScreen Assay (AID 530; active = well fitted curve in either direction with a large enough effect, not every such curve was filed as active;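 also: kinase came from lysate of stimulated human HepG2 cells; signal reports phosphorylation of biotinylated GST-cJun 1-79 at Ser73 with 10 µM ATP; series mostly up to about 57 µM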)
# Procedure, shortened: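 qHTS format: compounds tested as titrations against IL-1beta/TNF-alpha-activated HepG2 lysate JNK3 with biotin-GST-cJun substrate and 10 uM ATP at room temperature. Loss of anti-phospho-cJun AlphaScreen signal indicates inhibition.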
# [2] = target: 3',5'-cyclic-AMP phosphodiesterase 4B (Homo sapiens) (UniProt Q07343); experiment: qHTS Assay for Inhibitors of PDE-IV (AID 607; active = well fitted activation curve with a large enough effect in the main read-out, with a control signal flat, not every such curve was filed as active)
# Procedure, shortened: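 Cell-based read-out of cAMP via a modified cyclic nucleotide-gated channel and membrane potential dye (535/590 nm) in HEK293 cells expressing PDE4 endogenously. Compounds tested up to 22.9 uM final; 100 uM RO 20-1724 reference.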
# [3] = target: Cytochrome P450 2C9 (Homo sapiens) (UniProt P11712); experiment: qHTS Assay for Inhibitors and Substrates of Cytochrome P450 2C9 (AID 883); also: potency is read from the fitted curve at half-maximal effect; nearly all actives have a fitted effect of over 60% in size
# Procedure, shortened: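 Signal: luciferase luminescence reporting luciferin produced by CYP2C9. Conditions: 10nM enzyme, Luciferin-H 100uM at KM, 25mM KPO4, 37C, 60 min NADPH-driven reaction. Reference: 57uM sulphaphenazole as 100% inhibition.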
# [4] = target: Cytochrome P450 3A4 (Homo sapiens) (UniProt P08684); experiment: qHTS Assay for Inhibitors and Substrates of Cytochrome P450 3A4 (AID 884); also: nearly all actives have a fitted effect of over 50% in size; also: potency is read from the fitted curve at half-maximal effect
# Procedure, shortened: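 20 nM human CYP3A4 with 25 uM Luciferin-PPXE (at KM) in 200 mM KPO4, preincubated 10 min with compound; NADPH regeneration started a 60 min RT reaction. Luciferin detected by luminescence, normalized to 57 uM ketoconazole as full inhibition.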
# [5] = target: Cytochrome P450 3A4 (Homo sapiens) (UniProt P08684); experiment: qHTS Assay for Activators of Cytochrome P450 3A4 (AID 885); also: nearly all actives have a fitted effect of over 65% in size
# Procedure, shortened: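 Signal was normalized against complete inhibition by 57 uM ketoconazole. The reaction used 20nM CYP3A4 with 25uM Luciferin-PPXE, 10-min compound preincubation and a 60-min NADPH-supported step at RT.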
# [6] = qHTS for Inhibitors of Plasmodium falciparum (DD2) proliferation (AID 504314);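 also: parasite DNA measured by SYBR Green fluorescence after red cell lysis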
# Procedure, shortened: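 Infected RBCs, 0.3% parasitemia, 2.5% Hct; compound 72 h, 37C/5% CO2; lyse + SYBR Green I, RT overnight, dark; read ex485/em535; normalize to DMSO and artemisinin 0.29 uM.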
# [7] = qHTS for Inhibitors of Plasmodium falciparum (GB4) proliferation (AID 504315); also: nearly all actives have a fitted effect of over 50% in size
# Procedure, shortened: (§1)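 Erythrocytes infected with P. falciparum line (0.3% parasitemia, 2.5% hematocrit final) incubated with compounds 72 h at 37 °C, 5% CO2; SYBR Green lysis buffer added, fluorescence read next day. Normalized to 0.29 uM artemisinin and DMSO.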
# [8] = qHTS for Inhibitors of Plasmodium falciparum (CP250) proliferation (AID 504320)
# Procedure, shortened: as §1
# [9] = target: Cytochrome P450 2D6 (Homo sapiens) (UniProt P10635); experiment: qHTS Assay for Inhibitors and Substrates of Cytochrome P450 2D6 (AID 891); also: nearly all actives have a fitted effect of over 60% in size; also: potency is read from the fitted curve at half-maximal effect
# Procedure, shortened: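 Human CYP2D6 (5 nM) with 30 uM Luciferin-ME EGE (at Km) in 100 mM KPO4, compound preincubated 10 min, then NADPH regeneration system for 60 min at room temperature. Luciferin read by luminescence; normalized to 1.43 uM quinidine.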
# [10] = target: Cytochrome P450 2C19 (Homo sapiens) (UniProt P33261); experiment: qHTS Assay for Inhibitors and Substrates of Cytochrome P450 2C19 (AID 899); also: nearly all actives have a fitted effect of over 60% in size; also: potency is read from the fitted curve at half-maximal effect
# Procedure, shortened: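 Signal comes from luciferase acting on luciferin released by CYP2C19-mediated hydroxylation of Luciferin-H EGE, 10uM (KM). Assay mix: 5nM enzyme, 50mM KPO4; 60 min at 37C with NADPH regeneration. Data normalized against 57uM ketoconazole.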
# [11] = qHTS for Inhibitors of Plasmodium falciparum (7G8) proliferation (AID 504316); also: series mostly up to about 6.7 µM; nearly all actives have a fitted effect of over 65% in size
# Procedure, shortened: as §1
# [12] = Confirmation and Secondary Assay for Modulators of Hemoglobin Beta Chain Splicing at IVS2 654 locus (AID 910);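 also: HeLa cells stably carrying EGFP split by mutant beta-globin IVS2-654 intron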
# Procedure, shortened: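 HeLa cells stably expressing EGFP interrupted by β-globin IVS2-654 intron, seeded overnight in Opti-MEM/2% FCS, then treated 2 days at 37 °C. Restored splicing read as total peak GFP intensity per well by laser scanning cytometry (488 nm excitation, 500–520 nm emission); 500 nM antisense PNA as control.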
# [13] = Confirmation and Secondary Assay for Modulators of Hemoglobin Beta Chain Splicing at IVS2 705 locus (AID 930);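 also: HeLa cells stably expressing the EGFP-705 splicing reporter; GFP fluorescence per well restored by corrected splicing of the IVS2-705 intron in EGFP; series mostly up to about 46 µM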
# Procedure, shortened: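 HeLa EGFP-705 reporter; 500 cells/well, o/n 37C 5% CO2; cpd 2 d; 488 ex/500-520 em laser scan; total peak GFP intensity/well. Ref: 500 nM […] antisense PNA.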
# [14] = target: Ubiquitin carboxyl-terminal hydrolase 1 (Homo sapiens) (UniProt O94782); experiment: Inhibitors of USP1/UAF1: Pilot qHTS (AID 504865);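 also: rhodamine fluorescence freed from ubiquitin-rhodamine substrate followed over time; top concentration of the series differs between compounds; nearly all actives have a fitted effect of over 35% in size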
# Procedure, shortened: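 Enzyme-free wells gave the negative control, while test wells held 1nM USP1/UAF1 preincubated with compound for 15 min at room temperature. Ub-Rho at 150nM final started the reaction, and fluorescence at 480/540 nm was recorded kinetically.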
# 3',5'-cyclic-AMP phosphodiesterase 4B (Homo sapiens), sequence (Q07343 whole entry, looked up): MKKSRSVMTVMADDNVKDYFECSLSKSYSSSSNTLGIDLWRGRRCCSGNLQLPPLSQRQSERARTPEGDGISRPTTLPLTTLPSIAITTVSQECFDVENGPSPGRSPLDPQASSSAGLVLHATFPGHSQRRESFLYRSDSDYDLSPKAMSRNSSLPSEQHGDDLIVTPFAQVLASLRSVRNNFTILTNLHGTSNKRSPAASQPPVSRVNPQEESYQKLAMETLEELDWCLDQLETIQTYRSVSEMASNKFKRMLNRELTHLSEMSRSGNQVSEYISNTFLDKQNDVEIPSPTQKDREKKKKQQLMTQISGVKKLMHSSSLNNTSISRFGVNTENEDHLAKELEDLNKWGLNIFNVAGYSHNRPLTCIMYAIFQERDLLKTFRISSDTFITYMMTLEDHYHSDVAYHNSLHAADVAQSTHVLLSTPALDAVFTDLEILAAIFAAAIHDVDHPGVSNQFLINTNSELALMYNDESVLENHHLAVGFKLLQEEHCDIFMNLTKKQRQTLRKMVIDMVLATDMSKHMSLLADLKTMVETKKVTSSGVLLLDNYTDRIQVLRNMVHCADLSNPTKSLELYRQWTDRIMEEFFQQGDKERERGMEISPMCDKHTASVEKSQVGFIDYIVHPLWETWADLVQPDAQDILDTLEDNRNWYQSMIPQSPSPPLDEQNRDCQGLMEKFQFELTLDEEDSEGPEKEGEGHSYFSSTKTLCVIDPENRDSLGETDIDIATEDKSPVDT
# Cytochrome P450 2C19 (Homo sapiens), sequence (P33261 whole entry, looked up): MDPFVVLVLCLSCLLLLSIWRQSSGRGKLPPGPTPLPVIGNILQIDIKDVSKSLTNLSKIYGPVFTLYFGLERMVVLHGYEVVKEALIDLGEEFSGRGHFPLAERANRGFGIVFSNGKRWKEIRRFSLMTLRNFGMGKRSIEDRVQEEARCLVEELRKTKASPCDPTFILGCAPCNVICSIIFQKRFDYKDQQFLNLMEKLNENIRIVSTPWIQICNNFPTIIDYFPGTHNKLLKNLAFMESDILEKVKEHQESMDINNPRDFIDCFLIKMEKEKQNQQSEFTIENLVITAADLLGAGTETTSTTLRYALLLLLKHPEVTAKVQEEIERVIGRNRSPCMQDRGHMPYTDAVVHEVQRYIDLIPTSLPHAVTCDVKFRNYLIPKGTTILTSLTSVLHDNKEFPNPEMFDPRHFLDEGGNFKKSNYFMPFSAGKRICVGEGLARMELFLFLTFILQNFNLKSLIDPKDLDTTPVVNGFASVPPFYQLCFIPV
# Cytochrome P450 3A4 (Homo sapiens), sequence (P08684 whole entry, looked up): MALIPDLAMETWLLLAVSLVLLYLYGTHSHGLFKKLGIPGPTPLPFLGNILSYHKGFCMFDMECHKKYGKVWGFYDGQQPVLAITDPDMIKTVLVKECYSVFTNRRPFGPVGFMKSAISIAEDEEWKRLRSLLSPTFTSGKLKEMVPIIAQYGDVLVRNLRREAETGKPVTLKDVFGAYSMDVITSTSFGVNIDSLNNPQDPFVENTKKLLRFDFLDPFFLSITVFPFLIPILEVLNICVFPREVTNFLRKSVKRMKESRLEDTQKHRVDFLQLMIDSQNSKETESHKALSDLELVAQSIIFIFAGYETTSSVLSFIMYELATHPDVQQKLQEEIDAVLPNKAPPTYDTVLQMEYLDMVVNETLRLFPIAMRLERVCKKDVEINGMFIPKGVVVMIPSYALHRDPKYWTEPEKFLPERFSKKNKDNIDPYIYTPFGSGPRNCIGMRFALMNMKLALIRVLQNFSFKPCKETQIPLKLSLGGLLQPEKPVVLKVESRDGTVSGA
# Cytochrome P450 2D6 (Homo sapiens), sequence (P10635 whole entry, looked up): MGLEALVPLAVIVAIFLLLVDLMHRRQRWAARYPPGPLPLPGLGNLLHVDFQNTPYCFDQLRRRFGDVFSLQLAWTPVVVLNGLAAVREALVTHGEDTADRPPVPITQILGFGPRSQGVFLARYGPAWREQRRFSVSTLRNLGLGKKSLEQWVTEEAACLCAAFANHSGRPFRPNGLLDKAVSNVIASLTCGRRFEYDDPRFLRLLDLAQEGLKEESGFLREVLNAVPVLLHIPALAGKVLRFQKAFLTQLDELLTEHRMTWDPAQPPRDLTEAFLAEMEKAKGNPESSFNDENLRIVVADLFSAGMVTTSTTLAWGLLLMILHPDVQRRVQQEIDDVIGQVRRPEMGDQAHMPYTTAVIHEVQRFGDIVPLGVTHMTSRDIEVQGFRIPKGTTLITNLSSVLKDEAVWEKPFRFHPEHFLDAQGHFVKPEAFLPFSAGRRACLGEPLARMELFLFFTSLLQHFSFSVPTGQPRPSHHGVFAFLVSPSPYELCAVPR
# Cytochrome P450 2C9 (Homo sapiens), sequence (P11712 whole entry, looked up): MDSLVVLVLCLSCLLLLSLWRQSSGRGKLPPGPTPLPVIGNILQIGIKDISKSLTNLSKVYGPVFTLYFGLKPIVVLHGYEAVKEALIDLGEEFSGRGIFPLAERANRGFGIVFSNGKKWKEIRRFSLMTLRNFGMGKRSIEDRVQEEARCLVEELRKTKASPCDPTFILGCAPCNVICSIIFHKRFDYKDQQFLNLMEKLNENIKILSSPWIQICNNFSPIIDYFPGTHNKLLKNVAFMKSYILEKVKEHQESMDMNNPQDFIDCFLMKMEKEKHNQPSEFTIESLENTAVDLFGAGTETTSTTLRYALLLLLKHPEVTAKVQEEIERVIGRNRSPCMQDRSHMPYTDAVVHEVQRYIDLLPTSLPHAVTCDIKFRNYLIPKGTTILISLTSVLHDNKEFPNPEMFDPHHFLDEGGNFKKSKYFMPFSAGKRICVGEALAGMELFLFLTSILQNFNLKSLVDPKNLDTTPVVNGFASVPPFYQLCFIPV
# Ubiquitin carboxyl-terminal hydrolase 1 (Homo sapiens), sequence (O94782 whole entry, looked up): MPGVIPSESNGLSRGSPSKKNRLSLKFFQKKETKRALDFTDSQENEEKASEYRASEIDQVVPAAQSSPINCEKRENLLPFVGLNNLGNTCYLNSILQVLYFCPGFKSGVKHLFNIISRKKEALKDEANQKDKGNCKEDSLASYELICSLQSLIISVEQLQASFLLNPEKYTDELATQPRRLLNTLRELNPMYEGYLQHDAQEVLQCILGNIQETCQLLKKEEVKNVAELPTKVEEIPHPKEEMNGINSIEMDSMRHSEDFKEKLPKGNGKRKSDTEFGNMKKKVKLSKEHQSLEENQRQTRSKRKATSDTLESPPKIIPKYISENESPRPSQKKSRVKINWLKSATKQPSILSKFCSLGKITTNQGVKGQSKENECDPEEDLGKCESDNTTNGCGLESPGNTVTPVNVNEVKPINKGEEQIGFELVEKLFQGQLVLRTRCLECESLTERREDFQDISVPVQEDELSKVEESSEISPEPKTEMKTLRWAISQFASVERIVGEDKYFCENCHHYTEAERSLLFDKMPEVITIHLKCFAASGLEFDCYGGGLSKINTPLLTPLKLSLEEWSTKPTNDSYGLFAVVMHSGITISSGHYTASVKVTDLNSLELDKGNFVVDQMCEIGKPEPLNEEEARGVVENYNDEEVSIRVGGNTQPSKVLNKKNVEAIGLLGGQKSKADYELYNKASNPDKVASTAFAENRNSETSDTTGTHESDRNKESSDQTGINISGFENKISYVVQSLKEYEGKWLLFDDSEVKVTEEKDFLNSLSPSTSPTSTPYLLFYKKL
compound,measurement,setting,value
COC(=O)[C@@]1(Cc2ccc(F)cc2)[C@H]2c3cc(C(=O)N4CCCC4)n(Cc4ccc(OC(F)(F)F)cc4)c3C[C@H]2CN1C(=O)c1ccccc1,Potency,[1],inactive
same,Potency,[2],inactive
same,Potency,[3],6.31 µM (active)
same,Potency,[4],2.51 µM (active)
same,Potency,[5],inactive
O=C(NCc1ccccc1)[C@@H]1C[C@H]1[C@@H](NP(=O)(c1ccccc1)c1ccccc1)c1ccccc1,Potency,[1],inactive
same,Potency,[2],inactive
COC(=O)[C@@]1(Cc2ccc(OC)cc2)[C@@H]2[C@@H](CC(=O)[C@H]2CC(=O)C(=O)N2CCCC2)CN1C(=O)c1ccccc1,Potency,[1],inactive
same,Potency,[4],0.794 µM (active)
same,Potency,[5],inactive
COc1cc2nc3c(c([Si](C)(C)C(C)(C)C)c2cc1OC)Cn1c-3cccc1=O,Potency,[1],inactive
same,Potency,[4],3.98 µM (active)
same,Potency,[5],inactive
CC1(OC(=O)CCc2ccccc2)C(=O)C=C2C=C(c3ccc(C#N)cc3)N(Cc3ccccc3)C=C2C1=O (centres undefined),Potency,[6],inactive
same,Potency,[7],inactive
same,Potency,[8],inactive
CC(C)C[C@@H](CC(=O)N[C@@H](CCCN)CC(=O)N[C@@H]1CCCC[C@H]1C(=O)N[C@H](CC(=O)N[C@@H](CCC(=O)O)CC(=O)O)CC(C)C)NC(=O)[C@@H]1CNCC[C@H]1N,Potency,[1],inactive
same,Potency,[2],inactive
same,Potency,[9],inactive
same,Potency,[10],inactive
COC(=O)[C@H]1C[C@@H]1[C@H](NS(=O)(=O)c1ccc(-c2ccccc2)cc1)c1ccccc1,Potency,[1],inactive
COC(=O)c1ccc(C(NC(=O)c2ccccc2)[C@]2(C)C[C@H]2C2CCCCC2)cc1 (some centres undefined),Potency,[1],inactive
same,Potency,[5],inactive
same,Potency,[10],2.51 µM (active)
C[C@@H](C(=O)NCc1ccccn1)[C@H]1C[C@]1(C)[C@H](NC(=O)OCc1ccccc1)c1ccccc1,Potency,[1],inactive
same,Potency,[2],inactive
same,Potency,[9],12.6 µM (active)
same,Potency,[10],2 µM (active)
CCCC[C@@H]1C[C@H]1C(NC(=O)c1ccccc1)c1ccccc1C(F)(F)F (some centres undefined),Potency,[1],inactive
same,Potency,[3],1.26 µM (active)
same,Potency,[5],inactive
same,Potency,[10],0.501 µM (active)
CCCC[C@@H]1C[C@H]1C(NC(=O)c1cccs1)c1ccc(-c2ccccc2)cc1 (some centres undefined),Potency,[1],inactive
same,Potency,[5],inactive
CO[C@@H]1/C=C\O[C@]2(C)Oc3c(C)c(O)c4c(O)c(c(/C=N\N5CCN(C)CC5)c(O)c4c3C2=O)NC(=O)/C(C)=C\C=C/[C@H](C)[C@H](O)[C@H](C)[C@H](O)[C@H](C)[C@H](OC(C)=O)[C@@H]1C,Potency,[2],inactive
COC(=O)[C@@]1(Cc2ccc(F)cc2)[C@H]2c3cc(C(=O)N(C)C)n(Cc4ccc(C)o4)c3C[C@H]2CN1C(=O)c1ccccc1,Potency,[1],inactive
same,Potency,[5],inactive
COC(=O)C1=C(C)N(Cc2ccccc2)C(=O)N[C@H]1CCc1ccccc1,Potency,[6],inactive
same,Potency,[7],inactive
same,Potency,[11],inactive
same,Potency,[8],inactive
CCN1C(=O)N[C@H](c2ccccc2)C(C(C)=O)=C1C,Potency,[6],inactive
same,Potency,[7],inactive
same,Potency,[11],inactive
same,Potency,[8],inactive
C[C@@H](C(=O)NCc1ccccn1)[C@@H]1C[C@@]1(C)[C@@H](NC(=O)OCc1ccccc1)c1ccccc1,Potency,[1],inactive
same,Potency,[2],inactive
same,Potency,[10],2.51 µM (active)
COC(=O)[C@@]1(Cc2ccc(OC)cc2)[C@@H]2C(=CC(=O)[C@H]2CC(=O)C(=O)N(C)C)CN1C(=O)c1ccccc1,Potency,[1],inactive
same,Potency,[5],inactive
CO/N=C(/C(=O)NC1C(=O)N2C(C(=O)O)=C(COC(N)=O)CSC12)c1ccco1 (centres undefined),Potency,[4],inactive
same,Potency,[12],inactive
same,Potency,[13],inactive
same,Potency,[14],inactive

# Reference: PubChem BioAssay (NCATS)
